# NOMO-1 viab: NOMO-1 AML cell viability reduction, primary screen, STK33 inhibitor project, CellTiter-Glo luminescence. NOMO-1 AML viability, 72 h. inhibition, % (no concentration beside the values). hit rate 7.5% among 37,000. AID 2330, 2010; in the data active = inhibition above about 80%; inconclusive = no clear call, values can overlap the other calls
# Shh pathway inh: Hedgehog pathway signaling inhibitors, primary screen, luminescence, Shh-LIGHT2 cells, Gli-luciferase. hit rate 2.1% among 22,000. Shh-LIGHT2 Gli-luciferase reporter, 30 h. AID 2313, 2010. inhibition, % (no concentration beside the values);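 active = mean inhibition across valid replicates above about 65%, limit read from the data; inconclusive = mean under the limit, yet half or more replicates past it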;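 note: pathway switched on by Shh-conditioned medium diluted 1 in 25 in low serum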
# MITF inh: inhibitors of MITF, primary screen, MITF inhibitor project, cell-based, luminescence; TRPM1 promoter luciferase, 24 h; AID 2240, 2010; inhibition, % (test concentration not listed); hit rate 0.28% among 37,000; in the data active = inhibition above about 85%; inconclusive = no clear call, values can overlap the other calls; inactive = below about 68%;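 note: human melanocyte line stably carrying TRPM1 promoter luciferase reporter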
# Hits are given with their value; - = inactive; ? = inconclusive; . = no result shown. Rows were chosen to be rich in hits. Some 8.1% of all compounds tested hit in one or more screens of this group.
SMILES,NOMO-1 viab,Shh pathway inh,MITF inh
Nc1nc(CSc2nnc3c(n2)[nH]c2ccccc23)cs1,-,.,-
C[C@H](CO)N1C[C@H](C)[C@H](CN(C)Cc2ccc3c(c2)OCO3)Oc2ccc(NC(=O)CCC(F)(F)F)cc2C1=O,92.0,-,-
C[C@H](CO)N1C[C@H](C)[C@H](CN(C)Cc2ccc(C(=O)O)cc2)Oc2ccc(NC(=O)Nc3cccc4ccccc34)cc2CC1=O,-,.,-
O=c1cc(-c2ccccc2)n(-c2ccccc2)cn1,100.6,-,-
O=C(CC1(O)C(=O)N(C/C=C/c2ccccc2)c2ccccc21)c1ccccn1 (centres undefined),123.1,.,-
COc1cc(C2NC(=S)NC(C)=C2C(=O)Nc2ccccc2C)c(Br)cc1OCC(=O)O (centres undefined),-,.,-
Cc1noc(C)c1NC(=O)Nc1ccc2c(c1)C(=O)N([C@H](C)CO)C[C@H](C)[C@H](CN(C)Cc1ccc(C(=O)Nc3ccccc3N)cc1)O2,-,.,-
COc1ccc(CN2C(=O)C(O)(CC(=O)c3ccc(Cl)s3)c3ccccc32)cc1OC (centres undefined),109,.,-
C[C@H]1CN([C@@H](C)CO)C(=O)Cc2cc(NC(=O)Nc3cccc4ccccc34)ccc2O[C@H]1CN(C)C,-,-,-
C[C@H]1CN([C@@H](C)CO)C(=O)c2cc(NC(=O)Cc3ccccc3)ccc2O[C@@H]1CN(C)Cc1ccc2c(c1)OCO2,-,-,-
O=C(Nc1cccc(Cl)c1)c1ccc(NCc2ccco2)c([N+](=O)[O-])c1,-,.,-
C/C(=C\Cc1c(O[C@@H]2O[C@H](CO)[C@@H](O)[C@H](O)[C@H]2O)ccc2ccc(=O)oc12)CO,.,-,.
COc1ccc(C(Nc2cccc(C)n2)c2ccc3ccc(C)nc3c2O)c(OC)c1OC (centres undefined),96.3,.,-
Cc1c(Cl)c(C(F)(F)F)nn1CC(=O)Nc1ccc(C#N)cc1,-,.,-
C/C1=C/CC(=O)[C@@H](C)C[C@H]2OC(=O)C(CO)=C2CC1,-,-,-
CC(C)NC(=O)N(C)C[C@H]1Oc2ccc(NS(=O)(=O)c3ccc(F)cc3)cc2C(=O)N([C@@H](C)CO)C[C@@H]1C,-,.,-
Cc1oc2c(c1C(=O)NCCCn1ccnc1)C(=O)c1ccccc1C2=O,141.3,110.2,-
O=C(CSc1nc2ccc([N+](=O)[O-])cc2[nH]1)Nc1ccc2c(c1)OCCO2,-,.,-
C[C@@H]1CN([C@H](C)CO)C(=O)Cc2cc(NC(=O)Cc3ccccc3)ccc2O[C@H]1CN(C)C(=O)Nc1cccc2ccccc12,-,.,-
C[C@@H]1CN([C@@H](C)CO)C(=O)c2cccc(NC(=O)Nc3ccc(F)cc3)c2O[C@H]1CN(C)Cc1ccc(C(=O)O)cc1,-,-,-
O=C(CSc1nc(O)cc(=O)n1-c1ccccc1)Nc1ccccc1Cl,-,.,-
COc1ccccc1COc1ccc2c3c(c(=O)oc2c1C)CCCCC3,86.8,.,-
CNC[C@@H]1Oc2ccc(NS(=O)(=O)c3c(C)noc3C)cc2CC(=O)N([C@H](C)CO)C[C@H]1C,-,-,-
CCN(CC)C(=O)C1Sc2nnc(-c3ccccc3)n2NC1c1ccc(C)cc1 (centres undefined),-,-,-
Cn1c(SCC(=O)Nc2c(F)cc(F)cc2Br)nnc1-c1ccco1,-,.,-
SMILES,NOMO-1 viab,Shh pathway inh,MITF inh
CC(=O)C(Sc1cc(C)nc(N)n1)C(=O)Nc1ccccc1 (centres undefined),-,.,-
COc1ccc(CN2C(=O)C(O)(CC(=O)c3cccnc3)c3ccccc32)cc1OC (centres undefined),106,.,-
CC1(NC(=S)Nc2ccc(O)cc2)CCS(=O)(=O)C1 (centres undefined),-,.,-
O=S(=O)(c1ccccc1)c1nc(-c2ccccc2Cl)oc1NCc1cccnc1,-,.,-
Cc1noc(C)c1NC(=O)N(C)C[C@@H]1Oc2ccc(NC(=O)Cn3cnnn3)cc2CC(=O)N([C@H](C)CO)C[C@H]1C,-,-,-
C=CCN1C(=O)C(O)(CC(=O)c2ccc(C)o2)c2ccccc21 (centres undefined),-,.,-
COc1ccc(CN(C)C[C@@H]2Oc3ccc(NC(=O)Nc4ccc(OC)cc4)cc3CC(=O)N([C@@H](C)CO)C[C@@H]2C)cc1,-,.,-
Cc1ccc(C(=O)Nc2ccc(OCC(=O)O)cc2)cc1,-,.,-
Cc1noc(COc2ccccc2)c1C(=O)Sc1ccc(F)cc1F,123,.,-
COc1ccc(S(=O)(=O)N(C)C[C@@H]2Oc3c(NC(=O)Nc4ccc(F)cc4)cccc3C(=O)N([C@H](C)CO)C[C@@H]2C)cc1,-,67.9,-
COc1ccc(OC)c(NC(=O)c2ccc(CSc3nnnn3C)cc2)c1,-,.,-
O=c1cc(-c2ccccc2)oc2cccc(O)c12,-,-,-
COc1ccc(S(=O)(=O)N(C(C)=O)c2ccc3oc4c(c3c2)CC(C)CC4)cc1[N+](=O)[O-] (centres undefined),-,.,-
Cc1cc(C)c(C#N)c(SCC(O)CNc2ccc(Cl)cc2)n1 (centres undefined),-,.,-
COCCNS(=O)(=O)c1cc([N+](=O)[O-])ccc1C,-,.,-
C[C@@H]1CN([C@@H](C)CO)C(=O)c2cc(NS(=O)(=O)c3ccc(Cl)cc3)ccc2O[C@@H]1CN(C)C(=O)NC1CCCCC1,-,-,-
COc1ccc(S(=O)(=O)Nc2cccc3c2O[C@H](CN(C)Cc2ccc(C(=O)Nc4ccccc4N)cc2)[C@H](C)CN([C@@H](C)CO)C3=O)cc1,127.2,.,-
CC(C)=CCc1c(O)cc(O)c2c(=O)cc(-c3ccc(O)cc3)oc12,93.9,-,-
COc1ccc(S(=O)(=O)Nc2cccc3c2O[C@H](CN(C)Cc2ccc(C(=O)Nc4ccccc4N)cc2)[C@H](C)CN([C@H](C)CO)C3=O)cc1,128.1,.,-
C[C@H](CO)N1C[C@H](C)[C@H](CN(C)S(=O)(=O)c2ccc(F)cc2)Oc2c(NC(=O)c3nc4ccccc4s3)cccc2C1=O,108,-,-
CC(C)S(=O)(=O)c1csc(C(=O)OCC(=O)c2ccc(Cl)cc2)c1N,-,.,-
